Test results published in PubChem BioAssay (EPA / NIEHS).
Active and inactive are the calls of the source. Rule for the calls: active = hit-call score of the fitted dose curve at least 0.9, where 1 is the maximum; inactive = score below 0.9.

assay: BSK_3C_Proliferation: Cell Proliferation Assessment in the BioMAP Diversity Plus: 3C Assay (AID 2283006); conditions: primary human endothelial cells (HUVEC);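 for AC50: potency may reflect either rise or fall in cell number versus DMSO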
Procedure: BSK_3C is a cell-based, multiplexed-readout assay that uses umbilical vein endothelium, a human vascular primary cell, with measurements taken at 24 hours after chemical dosing in a 96-well plate.BSK_3C_Proliferation is an assay component measured in the BSK_3C assay. It measures 0.1% sulforhodamine related to cell proliferation using Sulforhodamine staining technology.Data from the assay component BSK_3C_Proliferation was analyzed into 1 assay endpoint. This assay endpoint, BSK_3C_Proliferation, was analyzed with bidirectional fitting relative to DMSO as the negative control and baseline of activity. Using a type of viability reporter, measures of total protein for gain or loss-of-signal activity can be used to understand the viability at the cellular-level. Furthermore, this assay endpoint can be referred to as a secondary readout, because this assay has produced multiple assay endpoints where this one serves a viability function. To generalize the intended target to other relatable targets, this assay endpoint is annotated to the cell cycle intended target family, where the subfamily is proliferation.
The levels of cell surface (or secreted, indicated by the prefix "s") biomarker endpoints were measured by ELISA. Overt cytotoxicity to cells in confluent adherent cultures (all systems other than the BT system) was assessed by measuring total protein levels using sulforhodamine B (SRB) staining in parallel cultures at the time of biomarker measurements, indicated as SRB endpoints. For proliferation assays for adherent cell types, individual cell types are cultured at sub-confluence and relative cell numbers quantified by SRB staining at time points optimized for each system (48 h: 3C and CASM3C systems; 72 h: BT and HDF3CGF systems; 96 h: SAg system). SRB was performed by staining cells with 0.1% SRB after fixation with 10% TCA and reading wells at 560 nm.Viability and proliferation of PBMC (T cells) was quantified by Alamar Blue reduction for the SAg and BT systems. For PBMC viability (referred to as PBMC Cytotoxicity within the assay endpoint names), cells were plated (75,000/well in a 96-well plate) and then chemical samples added for 1 h before addition of activators, SEB and TSST-1 (20 ng/mL final concentration each). Cells were incubated for 90 h. Then, Alamar Blue (20 uL/well) (Invitrogen, Cat DAL1100) was added for 6 h, and the plates were read with a fluorescence microplate reader at 546/580 nm (excitation/emission). For PBMC proliferation, cells were plated and activated as above but incubated for only 16 h prior to addition of Alamar Blue. Plates were read after 6 h.

SMILES | outcome | AC50
CC1=C(C)S(=O)(=O)CCS1(=O)=O | inactive | 
COC(=O)CCCC(=O)OC | inactive | 
CC(=O)OCC(COC(C)=O)OC(C)=O | inactive | 
CS(=O)(=O)c1ccc([C@@H](C[C@H]2CCC(=O)C2)C(=O)Nc2cnccn2)cc1Cl | inactive | 
O=C(NS(=O)(=O)/C=C/c1cccs1)c1ccc(F)cc1Br |  | 2.87 µM (active)
O=C1CCCCC1 | inactive | 
Nc1nc(Cl)nc2c1ncn2[C@H]1C[C@H](O)[C@@H](CO)O1 |  | 0.147 µM (active)
CC(N)=O | inactive | 
OCC(O)CO | inactive | 
Cc1ccc(C(C)(C)C)c(O)c1 | inactive | 
CCCC(=O)O | inactive | 
CC(=O)OC1CC(C)OC(C)O1 (stereo not given) | inactive | 
CC(C)(C)c1ccccc1 | inactive | 
Oc1ccc(O)cc1 |  | 20 µM (active)
CCCCCCCCCC[N+](C)(C)[O-] | inactive | 
CCCCCCCCCCCCCCOS(=O)(=O)O |  | 30.1 µM (active)
CCCCC(CC)COC(=O)CCCCCCCC(=O)OCC(CC)CCCC (stereo not given) | inactive | 
CC(C)NCC(O)c1ccc(O)c(O)c1 (stereo not given) | inactive | 
COc1ccc(C(=O)Nc2nc3ccccc3c(NCc3ccccc3)c2C#N)cc1 |  | 9.43 µM (active)
CN(C)C(=O)NC1(c2ccccc2)CCN(CCC[C@]2(c3ccc(Cl)c(Cl)c3)CCCN(C(=O)c3ccccc3)C2)CC1 |  | 6.94 µM (active)

SMILES | outcome | AC50
O=C(Oc1ccccc1)c1cccc(C(=O)Oc2ccccc2)c1 |  | 15.2 µM (active)
CC(C)OC(=O)C(C)(C)Oc1ccc(C(=O)c2ccc(Cl)cc2)cc1 |  | 15.8 µM (active)
O=C(O)CC(O)(CC(=O)O)C(=O)O | inactive | 
OCC(CO)n1cnc(-c2ccc(F)cc2)c1-c1ccnc(Oc2ccccc2)n1 | inactive | 
CC(C)c1cccc(C(C)C)c1 | inactive | 
CCCCC(CC)COP(=O)(OCC(CC)CCCC)OCC(CC)CCCC (stereo not given) |  | 20.6 µM (active)
O=C(O)CN(CC(=O)O)CC(=O)O | inactive | 
O=Cc1ccccc1C=O | inactive | 
CC(=O)CC(c1ccccc1)c1c(O)c2ccccc2oc1=O (stereo not given) | inactive | 
S=c1[nH]c2ccccc2s1 | inactive | 
CCc1nc(N)nc(N)c1-c1ccc(Cl)cc1 | inactive | 
CN(C)C(=O)NC1(c2ccccc2)CCN(CC[C@@]2(c3ccc(F)c(F)c3)CN(C(=O)c3ccccc3)CCO2)CC1 | inactive | 
O=C1O[C@H]([C@H](O)CO)C(O)=C1O | inactive | 
Nc1nc(=S)c2[nH]cnc2[nH]1 | inactive | 
NC(=Nc1ccccc1)Nc1ccccc1 | inactive | 
C/C=C/C=C/C(=O)O | inactive | 
O=C1NC(=O)C(c2ccccc2)(c2ccccc2)N1 | inactive | 
Cc1c(C)c2c(c(C)c1O)CCC(C)(COc1ccc(CC3SC(=O)NC3=O)cc1)O2 (stereo not given) |  | 28.5 µM (active)
CC(C)c1cccc(C(C)C)c1NC(=O)NS(=O)(=O)c1cc(C(C)(C)O)co1 | inactive | 
N[C@@H](Cc1c[nH]c2ccccc12)C(=O)O | inactive | 
